# From the supplement of paper PMC11417369
# ± gives the standard deviation of the averaged measurements. In all, about 25,000 sequences were measured (“ln(normalized median fluorescence intensity)”: median about 8.9, highest 2% from about 10 on). What follows is part of a selection rich in the highest values, with near analogues and random picks from the rest.
# Tested on: PfAP2-LT AP2 domain (GST-tagged)
# Assay: gcPBM binding intensity (ln(normalized median fluorescence intensity)); higher = stronger DNA binding
# Method in brief: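 An Agilent 4 × 180k array carrying primer-extended double-stranded 36-bp intergenic genomic probes and negative controls received GST-tagged P. falciparum DNA-binding domains expressed in E. coli, about 25 μg on average, for 1 h. The binding buffer contained 1× PBS, 1% milk, 0.2 mg/ml BSA, 0.5% salmon testes DNA and 0.03% Triton X-100. Binding intensity is the top Masliner-normalised natural-log median intensity across replicate spots of either probe orientation, read after Alexa488 anti-GST antibody staining and a 488 nm scan.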
row,Sequence,gcPBM binding intensity (ln)
1,AGTATATATACACAAGGGGAATACATATACAAAATT [TGCATGCA_negctrl_site244],9.04 ± 0.46
2,TGTGTATAAATATACACACACATATAAATATTTTAA [CACACA_site7005],9.09 ± 0.35
3,TTATATGTATGAACAAGTACATGCTATAATTATAAA [XGTACX_site1399],8.57 ± 0.46
4,AAGAAAATAAAATAAAAAAAAAAATAAAAAAAATAA [TGCATGCA_negctrl_site516],8.37 ± 0.74
5,TTATTTATAATATATACACACTAACATTATTTATCC [CACACA_site4835],8.8 ± 0.51
6,TATACAGACAGACACACACACATATATATATATATA [CACACA_site1734],10.3 ± 0.13
7,TATTTTAAAAAAAAAAGTACACATAATATATATAAC [XGTACX_site5416],8.57 ± 0.57
8,AAAATACAGAAACACACACACACACCCATATATATA [CACACA_site3559],10.31 ± 0.014
9,GTAAATTATATAACAAATAAAAATGTACATATATAT [CACACA_negctrl_site408],8.88 ± 0.46
10,TTAAACTTGAAACACACACACACACCGATATAAAAA [CACACA_site4578],10.06 ± 0.085
11,CATTATAAGAGACACACACACATATATAAATATGTA [CACACA_site6621],9.63 ± 0.38
12,CAATACTATTATTATAGTACGTATAAAATTATATAT [XGTACX_site4950],8.71 ± 0.49
13,AAAAATTTGGCATACACACACACACCGACACAGACA [CACACA_site4489],10 ± 0.23
14,CGAACAAACAAATAAACACACAAAAAAAAATATATA [CACACA_site1825],9.11 ± 0.5
15,GGAATATTAATAAGAGTGCATTTTGTATTCAATATG,8.66 ± 0.41
16,AAATATTATGTGGCAAGTACATAAAGAAAATGCTTA [XGTACX_site3356],8.89 ± 0.56
17,TTTTTTTTTTTTTTTACACACTATAGGGAAAAAAAA [CACACA_site1916],8.21 ± 0.37
18,TATATTTGGAAAACATGTACATATAACAATATGTAA [XGTACX_site324],8.71 ± 0.34
19,TAAAATGAATAAAATTGTACTTAATAATATTTTAAA [XGTACX_site5532],8.23 ± 0.57
20,TATGAACACAGACACACACACAAAAAAAAAAAAAAA [CACACA_site7037],9.18 ± 0.56
21,AAATTATAATATAATACACACATAAAAAAAAAATCA [CACACA_site3634],9 ± 0.44
22,ATAGTATACAGACACACACACACACCCATATATATA [CACACA_site1736],10.2 ± 0.29
23,AATATATAAACATATACACACAAAAACATATATATA [CACACA_site4855],9.21 ± 0.33
24,TCTATACCTATTCTTACACACATATGTATAAATATA [CACACA_site6407],9.04 ± 0.36

row,Sequence,gcPBM binding intensity (ln)
1,ATGCAACTATATATATATATTATATGTATGAATAAT [XGTACX_negctrl_site434],8.97 ± 0.28
2,AACATACATAGACACACACACACACGCACACGCACA [CACACA_site6373],10.35 ± 0.071
3,AATACACGCAAACACACACACACACCCACATATATA [CACACA_site638],10.3 ± 0.14
4,TACAGAATTGTATATAGTACATAAAACAATATATAT [XGTACX_site7275],8.88 ± 0.4
5,GGGCATATAATATAAAGTACAGGACTATAAAAATAT [XGTACX_site4481],8.86 ± 0.59
6,TATATATATATATATTGTACACATACATGTAGTTTT [XGTACX_site4848],9.48 ± 0.49
7,GTTACATACAGATACACACACATATATATATATATA [CACACA_site4652],10.2 ± 0.4
8,GGCAAATTTATTATACCCACATACATACATACATAC [XGTACX_negctrl_site186],9.01 ± 0.32
9,TTTGCCCAAAAAGGTACACACCACAATGTACATAAA [CACACA_site4599],8.85 ± 0.49
10,AAAAGATAATTATGCACACACACACCCCCACCCAAC [CACACA_site2570],10.38 ± 0.064
11,AATATGAACAGACACACACACACAAAAAAAAAAAAA [CACACA_site2012],9.9 ± 0.56
12,AAGAACAGATAAAATCGTACGTGAAACATGAACTTG [XGTACX_site7793],9.03 ± 0.48
13,GGAATATAAATACATACACACATATATATATATATA [CACACA_site4998],10 ± 0.33
14,ACATTATATTTGGACTGTACTAATATATTGTTATAT [XGTACX_site5573],8.91 ± 0.42
15,CATTTTTCTATATGTGCATGTAAGATAAGAATAATT [TGCATGCA_site107],8.48 ± 0.3
16,CACATACAGACATACACACATACACATATACGCATA [CACACA_site1745],9.61 ± 0.36
17,GTATGTATGTATGTATGTACGTATGTATGTATATAT [XGTACX_site3369],9.2 ± 0.36
18,TATATATATATATACACACACACACCGATATATATA [CACACA_site8813],10 ± 0.11
19,ATAAAATAAAACAACACACACGAATGTATAAATATA [CACACA_site4643],9.53 ± 0.36
20,ATATATTTTGTTATGGTGCGTAAGAAATATATTCTT [GTGCAC_site9825],8.73 ± 0.43
21,TGCAACAAAATAAACACACACACACCCCCACAAAAA [CACACA_site3388],10.36 ± 0.057
22,CTCCACAAACAAATCGCACACCCAACCCAACATATA [CACACA_site2650],9.68 ± 0.34
23,GAATTAAAATAATACGTACACACATGTATAATACAT [CACACA_site1004],9.21 ± 0.29
24,AATATTTTAATGCACACACACAAAAAAAAAAAAAAA [CACACA_site7374],9.18 ± 0.33

row,Sequence,gcPBM binding intensity (ln)
1,TACAGACAGAAATGCACACACATATTTATATTTATA [CACACA_site7139],9.35 ± 0.3
2,TTAAAAAATCACAACACACACACACCCAAAAAAAAA [CACACA_site1445],9.77 ± 0.26
3,AAATAATCATAAAATAAACACACATATATAAATATA [CACACA_site7981],8.89 ± 0.42
4,AAAATAACGAGTCAAACACACATATATATATATATA [CACACA_site2039],10.1 ± 0.2
5,AAAAAAAACAGACACACACACATACAAAATATATAT [CACACA_site1449],9.79 ± 0.3
6,GGTAATTATTTTGGTTGTACTCAAATATATAATATT [XGTACX_site291],8.89 ± 0.23
7,AAAATACATAGACACACACACACACGGATATAAATA [CACACA_site7643],10.2 ± 0.2
8,AACACAATAAAAATTAAAAATGTTAAGTAAATATAA [GTGCAC_negctrl_site60],8.68 ± 0.52
9,ATGTTATATTTTTTTATACACACTGGAATATATAAA [CACACA_site215],8.64 ± 0.34
10,AAAAAAAAAAAAAAAACACACATACACCCCCACCCA [CACACA_site9117],9.89 ± 0.18
11,AAAAAAAAAAAACACACACACACACCCACAAAATAT [CACACA_site1447],10.31 ± 0.028
12,AAAAAAAACACGCGCACACACACACCCACCCACCGA [CACACA_site2206],10.32 ± 0.078
13,AAAAAGGATAAACACACACACACACCGATATATATA [CACACA_site8206],10.34 ± 0.099
14,AACACATACAAACACACACACAAAAAAAAAAAAAAA [CACACA_site393],9.65 ± 0.49
15,CATATTATATTTTCATGTACACATAACATATTTATA [XGTACX_site4787],8.76 ± 0.42
16,ATTTTGATGATGTATGCACACATTGAAAATGAGAAA [CACACA_site2916],8.97 ± 0.57
17,TATATACATACATATACACACATATATATATATATA [CACACA_site401],9.72 ± 0.21
18,TCTTATCCATATATTACACACTATATATAGAAATTA [CACACA_site291],8.66 ± 0.39
19,TAATGGAGAAAAAAAAAACACACGGTACATTCAAAG [CACACA_site3117],9.01 ± 0.46
20,TATATATATATATATACACACACACTAATAAAAAAA [CACACA_site8426],9.65 ± 0.057
21,CACAGACACGGACACACACACACAAAAAAAAAAAGA [CACACA_site4436],10.1 ± 0.55
22,CATATACATAGACACACACACACATAAATAAATATA [CACACA_site6749],9.91 ± 0.33
23,AATAAAAAGGAACACACACACACACCGATATATATA [CACACA_site5895],10.08 ± 0.085
24,AAAAAAACAACATGCACACGCACACCCAAAAAAAGC [CACACA_site72],9.84 ± 0.32

row,Sequence,gcPBM binding intensity (ln)
1,TTGAAAATACAAAATTGTACAAAGATTTAAATAAAA [XGTACX_site1182],8.7 ± 0.49
2,TAAGTTTGTCAATCAACACACACCTATTTATTATAT [CACACA_site3919],9.11 ± 0.35
3,AAGTAAAAAAATAGCACACACACAAAAACACAGACA [CACACA_site4839],10.1
4,ATATATATGAAACACACACACAAAAAAAAAAAAAAA [CACACA_site3647],9.45 ± 0.57
5,CAAAAAAAATTATACACACACACACCCATATATATA [CACACA_site1044],10.04 ± 0.099
6,CATATATACTCATACACACACACACCGACACAGACA [CACACA_site5026],9.84 ± 0.17
7,TATAATATAAGGATCACACACAAACACCCATATATA [CACACA_site4468],9.56 ± 0.18
8,TTTAAATACAGACATACACACATACACCCACATATA [CACACA_site8078],9.61 ± 0.15
9,ATAACATATTTCTTTTGTACTCAAAATAAAATTAAT [XGTACX_site2479],8.37 ± 0.4
10,TAAAATAAAACAAACACACACACACGGACACAAAAA [CACACA_site7754],10.4 ± 0.34
11,TGGAACCTTTAAAATACACACCCAAATCCTTTGAAA [CACACA_site7671],8.69 ± 0.35
12,AAATATAAAAATAGCACACATATATACCTATATATA [CACACA_site4204],8.99 ± 0.38
13,TAAACACCCATACATACACACATACATACACCCATA [CACACA_site5125],9.63 ± 0.18
14,ATAGTATACAGACACACACACACACGGATATAAATA [CACACA_site6914],10.1 ± 0.36
15,ATAAAAAGGAAACACACACACACACCCATATATATA [CACACA_site904],10.41 ± 0.042
16,TAAATAAATAAAAAAACACACATATATATATATATA [CACACA_site4029],9.6 ± 0.44
17,AAGTAATACAACACGCACATATATATATATATATAT [GTGCAC_negctrl_site89],10.3 ± 0.25
18,AAAAAAATTTGGCATACACACACACCCCCACCCACA [CACACA_site8094],10.41 ± 0.05
19,AAAACAATATACTGTAGTACTGATGATATATATATA [XGTACX_site7798],9.01 ± 0.38
20,ATAATTTTCCATATTTGTACATATTTTTTTCCCTTG [XGTACX_site8146],8.92 ± 0.59
21,CACCCCCACAGACACACACACACACCCACATATATA [CACACA_site365],10.54 ± 0.035
22,TAAAAGAAATAATATACACACATATATAAAAATAAA [CACACA_site1329],8.94 ± 0.41
23,TTAAAAAATCACAACACACACACACGCAAAAAAAAA [CACACA_site6793],10.1 ± 0.21
24,ATTCATTCATATGTTACACACACACCCACCCATAAA [CACACA_site9066],9.71 ± 0.23
